Bioassay records (PubChem)
In the library only some 19% were active in any assay of this set; here they are far more common.
DT40 TDP1 no CPT: qHTS for Inhibitors of human tyrosyl-DNA phosphodiesterase 1 (TDP1): qHTS in cells in absence of CPT; Potency, µM (highest dose often 46.2 µM), inactives show top-dose activity change, negative = growth inhibition, usual class: inhibitors; AID 686978, 2013; DT40 Tdp1-/- hTDP1 cells, no CPT, ATP luminescence, 48 h; 15% of 420,000 active; further: potency means the concentration at half of the fitted maximal effect; nearly all actives have a fitted effect of over 55% in size
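Stably hTDP1-transfected Tdp1-null chicken DT40 cells were treated with library compounds minus camptothecin and grown for at least 48 hr at 37 °C, after which cellular ATP was quantified by luminescence.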
HT1080-NT tox: kills 2HG-producing HT-1080-NT fibrosarcoma cells | 1.6% of 360,000 active | HT-1080-NT fibrosarcoma viability, CellTiter-Glo ATP luminescence, 48 h | Potency, µM (series often up to 46.1 µM), for inactives: at the highest dose activity, negative = less viability, most hits filed as cytotoxic | AID 686970;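 further: NT is the 2HG producing partner of a matched IDH1 knockdown line; potency means the concentration at half of the fitted maximal effect; 0% = DMSO-treated cells and -100% = media-only wells without cells; nearly all actives have a fitted effect of over 55% in size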
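Toxicity toward the 2HG-producing NT line was scored as %Activity, normalised to DMSO and no-cell wells, from CellTiter-Glo luminescence after 48 hours' treatment.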
DT40 TDP1 CPT: growth inhibition of DT40 Tdp1-/-;hTDP1 cells with camptothecin (screen for TDP1 inhibitors) | chicken DT40 Tdp1-/-;hTDP1 cells + 20 nM CPT, ATP luminescence, 48 h | Potency, µM (doses to about 46.2 µM), for the others: at the top dose activity change, negative = growth inhibition, most hits filed as inhibitors | 12% of 420,000 active | AID 686979; further: potency means the concentration at half of the fitted maximal effect; nearly all actives have a fitted effect of over 55% in size
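Cell growth measured by CellTiter-Glo luminescence after a minimum 48 h, 37 C compound exposure with 20 nM CPT in Tdp1-knockout DT40 cells stably expressing hTDP1, seeded 400/well; qHTS titration format.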
IL1B secr inh: blocks inflammasome-driven IL-1 beta release. THP-1 LPS/ATP IL-1B secretion, AlphaLISA, 16 h; active compounds read low. activity change, % at 57.5 µM. 4.7% of 360,000 active. AID 743279; in the data active means activity change below about -50%; inconclusive means mostly about -30% to -49%
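Secreted IL-1B measured by AlphaLISA bead assay after 16 h compound exposure of THP-1 cells; compounds (final up to 57.5 uM) added 1 h before LPS (250 ng/mL) and ATP (1.25 mM) stimulation; lower signal means less secretion.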
HT1080 IDH1KD tx: kills HT-1080 cells with IDH1 knockdown; HT-1080 IDH1 knockdown viability, ATP luminescence, 48 h; Potency, µM (top dose mostly 46.1 µM), for the others: top-dose activity, negative = toxicity, hits mostly cytotoxic; 2% of 360,000 active;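 further: potency means the concentration at half of the fitted maximal effect; 0% = DMSO wells and -100% = cell-free medium wells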
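Cytotoxicity counter-line: IDH1KD HT-1080, 48 h, CellTiter-Glo. Curves classed by r2, magnitude and activity.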
Starred values were filed as active, the others as inactive; ? = inconclusive; · = not tested or not shown; ! = not active in a repeat; [ ] = remark or other dose. Unless noted, the call rests on the fitted dose curve; in most records, active means well fitted curve in the direction sought with a large enough effect; inconclusive means small, poorly fitted or top-dose-only effect, or another doubt; inactive means no such curve, though single readings can be large; an effect the other way counts as inactive or inconclusive. Unless noted, on the % scale 0 is the no-effect control and ±100 the full control effect.

SMILES	DT40 TDP1 no CPT	HT1080-NT tox	DT40 TDP1 CPT	IL1B secr inh	HT1080 IDH1KD tx
O=C(COc1ccc2ccccc2c1Br)Nc1ccncc1	7.3µM*	-19%	10µM*	-1	?
O=C1c2cccc3cc([N+](=O)[O-])cc(c23)C(=O)N1CC1CCCO1 (stereo unspecified)	6.5µM*	-10%	7.3µM*	-72*	-23%
CCN(CC)CCN(C(=O)/C=C/c1cccs1)c1nc2ccc(F)cc2s1	?	-21%	?	-78*	-10%
CCCCNc1cc(N2CCN(C3CCCCC3)CC2)c2noc3c2c1C(=O)c1ccccc1-3	5.2µM*	·	5.2µM*	·	·
CC(NC(=O)c1ccco1)C(c1cccs1)N1CCN(c2ccccc2F)CC1 (stereo unspecified)	?	-27%	?	-15	5%
CCCCN1c2ccccc2N(CCCO)c2cc(C)nnc21	-17%	7%	-12%	-5	0%
CN(C)CCCN(C(=O)c1ccc([N+](=O)[O-])o1)c1nc2cc3c(cc2s1)OCO3	?	-2%	18µM*	-1	-8%
O=c1c2ccccc2nc(/C=C/c2ccc(Br)cc2)n1CCO	23µM*	-29%	?	-83*	?
COc1cc(NC(=O)CCn2c(-c3ccccc3)cc(C(C)=O)c2C)cc(OC)c1	13µM*	·	?	·	·
COc1cccc(CNC(=O)CN2C(=O)COc3ccc(S(=O)(=O)N4CCC(C)CC4)cc32)c1	-6%	-9%	-26%	-24	-1%
CC/C(Cc1ccccc1)=N/NC(=O)CNC(=O)c1ccc(Cl)cc1Cl	-9%	4%	-21%	5	-2%
N#CCC(=O)Nc1ccc(C(=O)NCc2cccc(Cl)c2)cc1	2%	11%	-6%	17	3%
COc1ccc(-c2ccc3c(c2)c(-c2cccs2)c(-c2cc(OC)cc(OC)c2)n3C)cc1	23µM*	-1%	?	11	-1%
COc1cccc(CNc2ccc(S(N)(=O)=O)cc2)c1OC	-23%	-3%	-21%	16	-2%
COC(=O)C1CCN(C(=O)c2ccc(SC)cc2OC)CC1	-4%	3%	7%	-6	2%
COc1ccccc1C1CN(Cc2c(C)nn(C)c2Cl)Cc2ccccc2O1 (stereo unspecified)	-1%	·	-6%[9.04 µM]	·	·
COc1ccc(C(=O)COC(=O)[C@H](C)NS(=O)(=O)c2ccc(NC(C)=O)cc2)cc1OC	-8%	1%	-6%	-93*	2%
CCN(C[C@H]1N[C@@](Cc2ccccc2)(C(=O)OC)[C@H]2C(=O)N(Cc3ccccc3)C(=O)[C@@H]12)S(=O)(=O)c1ccc(OC)cc1	?	2%	?	7	3%
O=C(O)CCN1CCc2ccccc2C1c1cccs1 (stereo unspecified)	-8%	21%	4%	0	13%
Cc1ccc(NC(=O)CN(C)C(=O)c2ccc(C(F)(F)F)cc2)cc1	17%	6%	-22%	-25	8%
CCOc1ccc(-c2ccc(NS(=O)(=O)c3ccc([N+](=O)[O-])cc3)cc2)nn1	1%	-17%	?	-2	-1%
Cc1cccc(NNC(=O)C(=O)NNc2cccc(C)c2)c1	-24%	?	20%	8	5.2µM*
O=C(O)c1cc(O)c2c(c1)[C@H]([C@H]1c3cc(C(=O)O)cc(O)c3C(=O)c3c(O[C@@H]4O[C@H](CO)[C@@H](O)[C@H](O)[C@H]4O)cccc31)c1cccc(O[C@@H]3O[C@H](CO)[C@@H](O)[C@H](O)[C@H]3O)c1C2=O	-11%	·	-21%	·	·
CCOC(=O)C1CCCN(C(=O)c2cccnc2Oc2ccccc2)CC1 (stereo unspecified)	-22%	14%	-30%	2	7%
Cc1sc2ncn(CC(=O)N3CCN(c4ccc(F)cc4)CC3)c(=O)c2c1S(=O)(=O)N1CCCCC1	16µM*	·	16µM*	·	·
SMILES	DT40 TDP1 no CPT	HT1080-NT tox	DT40 TDP1 CPT	IL1B secr inh	HT1080 IDH1KD tx
CC(Oc1ccccc1Cl)C(=O)Nc1ccc(S(=O)(=O)N2CCCC2)cc1 (stereo unspecified)	?	-14%	?	-14	-16%
COc1ccc(-c2noc(CNC(=O)c3ccc4c(c3)OCO4)n2)cc1OC	-6%	23%	-10%	4	10%
Cc1ccc(NC(=O)NCCCc2ccccc2)cc1	3%	3%	-13%	-4	2%
CCCC(=O)N1CCCC(C(=O)c2ccc(OC)c(OC)c2)C1 (stereo unspecified)	3%	0%	7%	16	3%
CCN(CC)C(=O)C1CCN(S(=O)(=O)c2ccc3c(c2)CCCN3C(C)=O)CC1	?	·	23µM*	·	·
O=C(N/N=C/c1cccc(Oc2ccccc2)c1)c1cccc(O)c1	?	?	?	-5	21µM*
COc1ccccc1CN1CCSCC1	4%	4%	-16%	-3	-4%
NC(=O)c1nc(-c2ccccc2)c(-c2ccccc2)[nH]c1=O	2.3µM*	-3%	0.58µM*	-15	9%
COc1cc(OC)cc(-c2c(-c3cccs3)c3cc(-c4ccc(C(N)=O)cc4)ccc3n2C)c1	16µM*	10%	?	17	9%
O=c1[nH]cccc1-c1nc2ccccc2n1Cc1ccc(F)cc1	-7%	4%	-29%	14	-1%
Cn1cc(C(=O)c2ccc(Cl)cc2Cl)cc1C(=O)N/N=C(\N)COc1ccc(Cl)cc1	?	?	?	1	16µM*
COC(=O)[C@@]12C[C@@H](CC(=O)NCCc3ccccc3OC)C(=O)N(Cc3ccccc3)C1=CCC(C)(C)C2	?	?	21µM*	?	?
O=C(C1CCCCN1S(=O)(=O)c1ccccc1)N1CCCCC1 (stereo unspecified)	16µM*	-5%	?	21	-1%
CC(C)(C)[C@]1(O)CCN2C[C@H]3c4ccccc4CCc4cccc(c43)[C@@H]2C1	12µM*	?	8.2µM*!	-16	-29%
O=C(Nc1ccc2oc(=O)ccc2c1)c1ccccc1[N+](=O)[O-]	4%	-1%	1%	-1	2%
CCC1CN(CCNC(=O)c2cccnc2OC)Cc2cc(OC)ccc2O1 (stereo unspecified)	?	·	4%[9.04 µM]	·	·
Nc1ccn([C@@H]2O[C@H](C(=O)Nc3ccc(Oc4ccccc4)nc3)[C@@H](O)[C@H]2O)c(=O)n1	12%	7%	-4%	7	3%
